Assay outcomes deposited in PubChem by National Center for Advancing Translational Sciences (NCATS).
ERG-DNA inh = qHTS for Small Molecule Inhibitors of the ERG Ets/DNA interaction | fluorescence polarization, His-ERG Ets domain / labelled DNA | Potency, µM (series often up to 76.9 µM), inactives show top-dose FP activity, negative = inhibition, hits mostly inhibitors | 0.028% of 370,000 active | AID 624246, 2012; active = well fitted inhibition curve with a large enough effect in the polarisation, with a control signal flat; inconclusive = small, poorly fitted or top-dose-only effect, or effect the other way, or a change in a side signal; inactive = no such curve, though single readings can be large or run the other way; the % refers to the polarisation;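 note: polarization taken with two DNA probes labelled with fluorescein and Texas red; potency is the fitted concentration of half-maximal effect; % of control where 0% means no effect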
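His-tagged ERG Ets domain (1 uM in the protein solution; 300mM KCl, 50mM Tris-HCl, 1mM EDTA, 1mM DTT, pH 7.5) received compound, then a probe mix of 5 nM fluorescein-DNA and 100nM Texas-615-DNA. Fluorescence polarization was read for both dyes.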
VP16 counter = VP16 counterscreen qHTS for inhibitors of ROR gamma transcriptional activity | Drosophila S2 Gal4-VP16 UAS-luciferase, luminescence, 20 h | Potency, µM (doses to about 53.6 µM), for inactives: at the highest dose activity, negative = inhibition, hits mostly inhibitors | 3.5% of 310,000 active;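 note: Gal4-VP16 expression switched on by copper sulfate through the metallothionein promoter; potency is the fitted concentration of half-maximal effect; % is set by controls: 0 for no effect and ±100 for the full control effect; nearly all actives have a fitted effect of over 50% in size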
RORg inh = qHTS for inhibitors of ROR gamma transcriptional activity. Drosophila S2 Gal4-RORgamma UAS-luciferase reporter, 20 h. Potency, µM (series often up to 53.6 µM), for inactives: top-dose activity change, negative = inhibition, actives largely listed as inhibitors. 5.4% of 310,000 active. AID 2551, 2010; note: potency is the fitted concentration of half-maximal effect; % is set by controls: 0 for no effect and ±100 for the full control effect; nearly all actives have a fitted effect of over 60% in size
Target sequence (P51450 whole entry, looked up, the tested form may be a part): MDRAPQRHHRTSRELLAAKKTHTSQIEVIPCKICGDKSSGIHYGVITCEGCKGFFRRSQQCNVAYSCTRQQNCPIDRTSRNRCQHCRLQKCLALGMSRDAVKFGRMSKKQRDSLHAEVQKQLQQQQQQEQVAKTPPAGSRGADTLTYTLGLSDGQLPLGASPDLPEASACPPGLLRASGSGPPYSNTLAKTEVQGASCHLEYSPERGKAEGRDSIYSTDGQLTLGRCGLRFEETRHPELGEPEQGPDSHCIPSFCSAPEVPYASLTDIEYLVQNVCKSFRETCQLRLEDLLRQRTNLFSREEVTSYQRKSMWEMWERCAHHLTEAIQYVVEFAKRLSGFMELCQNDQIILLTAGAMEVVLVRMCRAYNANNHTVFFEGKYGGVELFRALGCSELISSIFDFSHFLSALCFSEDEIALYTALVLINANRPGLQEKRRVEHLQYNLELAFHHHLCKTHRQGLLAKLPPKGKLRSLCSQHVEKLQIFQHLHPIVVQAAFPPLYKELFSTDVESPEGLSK
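Read-out: Photinus luciferase luminescence; inhibitors lower reporter signal. Insect Schneider cells with Gal4-ROR gamma fusion under metallothionein promoter, UAS reporter; 700 uM final copper sulfate induction, 20 hr, ambient temperature.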
Giardia killer = Small Molecules that selectively kill Giardia lamblia: qHTS. Giardia lamblia trophozoite viability. activity change, % at 7.66 µM, hits read low. 0.15% of 340,000 active. AID 540267, 2011; in the data active = activity change below about -80%; inconclusive = between about -30% and that limit;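 note: parasites exposed to compound for two days anaerobically before the ATP read; % is set by controls: 0 for no effect and ±100 for the full control effect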
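Trophozoites 100 cells/well + cpd; 48 hrs, 37 deg C, anaerobic. ATPLite 1-Step added, 15-30 min RT, luminescence read (ATP-based viability).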
a7 integrin act = qHTS for Activators of Integrin-Mediated Alleviation for Muscular Dystrophy; alpha7betagal myoblasts, beta-gal FDG fluorescence, 48 h; Potency, µM (titrated, usually from 38.3 µM), inactives show at the top dose activation, actives largely listed as activators; 0.064% of 350,000 active; AID 624291, 2012;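 note: potency is the fitted concentration of half-maximal effect; 100% = response of the positive control SU9516; nearly all actives have a fitted effect of over 60% in size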
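Alpha7betagal+/- myoblasts (passage 13) were plated 16-24 hr, then exposed to compounds (1:260 dilution of DMSO stock) for 48 hours at 37C. After MPER lysis, β-galactosidase reporter activity was read as FDG fluorescence (ex 480/em 540) after 30 minutes.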
Numbers without * were called inactive; ? = inconclusive; · = no result given; [ ] = dose if it differs, or a comment. This is one part of a sample in which hits are shown more often than they occur. Unless noted, calls come from the whole dose curve; as a rule, active = well fitted curve in the direction sought with a large enough effect; inconclusive = small, poorly fitted or top-dose-only effect, or another doubt; inactive = no such curve, though single readings can be large; an effect the other way counts as inactive or inconclusive.

SMILES | ERG-DNA inh | VP16 counter | RORg inh | Giardia killer | a7 integrin act
CSc1ccccc1NC(=S)NCc1ccc(Cl)cc1 | 0% | 11µM* | 7.1µM* | -3 | -21%
Cc1ccc(C)c(-n2cc(CNCCCn3cccn3)c(-c3ccccc3)n2)c1 | -8% | -7% | 10µM* | -4 | -68%
COc1ccc(-c2ccc(/C=N/NC(=O)c3cccnc3)o2)c([N+](=O)[O-])c1 | 1% | ? | 20µM* | -1 | 23%
COc1ccccc1NC(=S)NCCc1ccc(OC)c(OC)c1 | 7% | -13% | ? | -6 | -11%
Cc1ccsc1C(=O)OCC(=O)Nc1cccc(S(=O)(=O)N2CCOCC2)c1 | 4% | 0% | ? | 4 | 17%
CC(OCc1ccccc1)C(NC(=O)OC(C)(C)C)C(=O)NC1COC2CC(n3cc(F)c(=O)[nH]c3=O)OC12 (centres undefined) | · | 0% | -25% | -23 | ·
O=C(N/N=C\c1cccs1)c1sccc1-n1cccc1 | 9% | ? | 1.3µM* | 3 | -15%
COc1ccc(CCNc2ncnc3c2oc2ccccc23)cc1OC | · | 1µM* | ? | -1 | -49%
COCCn1c(C)cc(C(=O)COC(=O)c2ccccc2Br)c1C | -6% | ? | -41% | ? | -21%
C/C(=N\Nc1nc2ccccc2[nH]1)c1ccc(C)o1 | -3% | ? | 14µM* | 23 | 12%
S=C(NCCc1ccc(Cl)cc1)Nc1ccc(Cl)cc1Cl | 5% | 4.5µM* | 5.6µM* | 0 | -19%
COc1ccc(NCC(=O)N/N=C(\C)c2cc3ccccc3o2)cc1 | 4% | -15% | ? | -8 | -7%
O=C1OC(Nc2nc(-c3ccc(F)cc3)cs2)c2ccccc21 (centres undefined) | 7% | -9% | -14% | 7 | -39%
COc1ccc(Cn2c(=S)[nH]c3ccccc3c2=O)cc1 | 0% | 10µM* | 8.9µM* | 6 | 0%
CCN(CC(=O)NCc1ccc(Cl)cc1)C(=O)CN1C(=O)NC(CC)(c2ccccc2)C1=O (centres undefined) | -15% | -5% | -6% | 1 | 1%
CCn1c2ccccc2c2nnc(SCc3cc(=O)n4ccsc4n3)nc21 | · | 5% | 23% | · | ·
O=c1[nH]c(N/N=C\c2ccc3c(c2)OCO3)nc2ccccc12 | 12% | ? | ? | -3 | -8%
O=C(Nc1nnc(-c2cccs2)o1)c1ccc(S(=O)(=O)N2CCOCC2)cc1 | -1% | 1.6µM* | 0.71µM* | 5 | -41%
Cc1cc(C)nc(NC(=S)Nc2cccc(F)c2)c1 | 11% | 7.1µM* | 1.8µM* | 2 | 11%
CC(/C=C/C=C/c1ccccc1)=N/NC(=O)C(O)c1ccccc1 (centres undefined) | 7% | -10% | -41% | 15 | 15%
CCCCNC(=S)NNC(=O)c1ccco1 | 2% | ? | 13µM* | 11 | 5%
Cc1ccc(-n2c(-c3ccc(Cl)cc3Cl)n[nH]c2=S)cc1 | 21% | 5µM* | 3.2µM* | 4 | 2%
O=C(CN1CCCCC1)NNc1nc(-c2ccccc2)c2cc(Cl)ccc2n1 | 0% | 4µM* | 5µM* | 7 | -600%
NNC(=O)c1cc2cc3ccccc3nc2s1 | 11% | -11% | 13µM* | 0 | -76%
N#C/C(=C\c1cccs1)C(=O)c1ccccc1Cl | 87% | 7.9µM* | ? | 16 | -26%
SMILES | ERG-DNA inh | VP16 counter | RORg inh | Giardia killer | a7 integrin act
C/C(C/C(C)=C1/SC(=S)NC1=O)=C1\SC(=S)NC1=O | 25% | 6% | -14% | -6 | 6%
COC(/C(=N/O)c1ccc(Cl)cc1)c1ccccc1 (centres undefined) | 16% | 4.5µM* | 5.6µM* | -3 | -12%
COc1ccc(CNC(=S)NCc2ccc(Cl)cc2)cc1OC | -2% | 22µM* | ? | 4 | -4%
Cc1c(N=Nc2ccc(O)cc2)c(=O)n(-c2ccccc2)n1C | -10% | 1% | -7% | ? | 0%
CC(=O)Nc1cccc(N(C)S(C)(=O)=O)c1 | 8% | -1% | 27% | 13 | 20%
S=c1[nH]nc(Cc2cccs2)n1-c1ccccc1Cl | 5% | ? | 6.3µM* | 8 | ?
